G9a block – qHTS Assay for Inhibitors of Histone Lysine Methyltransferase G9a; 350,000 compounds, 8.8% hits; Potency, µM (series often up to 102 µM), actives largely listed as inhibitors; G9a H3K9 monomethylation, AlphaScreen, 2 h; Histone-lysine N-methyltransferase EHMT2 (Homo sapiens), Q96KQ7; also: nearly all actives have a fitted effect of over 75% in size
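Methyltransferase reactions run at room temperature for 2 h (20 nM enzyme, 500 nM biotin-H3K9 peptide, 20 uM SAM) after a 15 min compound preincubation; product detected by AlphaScreen beads and anti-H3K9me1 antibody.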
LMNA splice mod – qHTS Assay for Modulators of Lamin A Splicing; HeLa LMNA splicing GFP/RFP minigene ratio, 48 h; Potency, µM (top dose mostly 46.1 µM), most hits filed as inhibitors; 200,000 compounds, 0.01% hits; AID 1487, 2009; active = well fitted inhibition curve with a large enough effect in the signal ratio, with a control signal flat, not every such curve was filed as active; inconclusive = small, poorly fitted or top-dose-only effect, or effect the other way, or a change in a side signal; the % refers to the signal ratio
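Read-out is the ratio of GFP to DsRed2 object intensity, acquired by 488 nm laser-scanning cytometry on HeLa lamin A-EGFP minigene reporter cells. Compound incubation 48 hrs at 37 °C in Opti-MEM with 2% FBS; DMSO 0.5% final.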
KDM4E inh – qHTS Assay for Inhibitors of Human Jumonji Domain Containing 2E (JMJD2E) | Lysine-specific demethylase 4E (Homo sapiens), B2RXH2 | JMJD2E catalytic domain, FDH-coupled NADH fluorescence (FDH is formaldehyde dehydrogenase) | Potency, µM (titrated, usually from 57.1 µM), actives largely listed as inhibitors | 230,000 compounds, 1.6% hits | AID 2147, 2009; active = well fitted inhibition curve with a large enough effect, not every such curve was filed as active; inconclusive = small, poorly fitted or top-dose-only effect, or another doubt; inactive = no such curve, though single readings can be large or run the other way; also: nearly all actives have a fitted effect of over 50% in size
Target sequence (B2RXH2 1-337 limits assumed): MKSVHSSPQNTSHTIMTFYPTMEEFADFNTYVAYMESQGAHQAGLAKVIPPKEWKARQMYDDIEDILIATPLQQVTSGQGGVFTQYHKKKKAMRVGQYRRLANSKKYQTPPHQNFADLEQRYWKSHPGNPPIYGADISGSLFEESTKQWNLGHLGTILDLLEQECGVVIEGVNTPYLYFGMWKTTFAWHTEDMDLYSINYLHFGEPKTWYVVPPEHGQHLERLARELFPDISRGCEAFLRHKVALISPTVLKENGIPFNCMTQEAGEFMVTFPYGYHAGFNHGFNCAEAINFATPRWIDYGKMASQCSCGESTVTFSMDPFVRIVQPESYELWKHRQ
miR-21 act – qHTS Assay for Modulators of miRNAs and/orActivators of miR-21. HeLa miR-21 FLuc reporter, luciferase, 48 h. 340,000 tested, under 10 active. Potency, µM (series often up to 38.3 µM), usual class: activators;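 also: miR-21 action dims this reporter so a rising signal means less miR-21 action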
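HeLa cells stably expressing CMV-driven firefly luciferase with a downstream miR-21 binding sequence, endogenously expressing miR-21, were treated with titrations (up to about 40uM final) for 48 hours at 37 degree Celsius. Luciferase luminescence was read after lysis.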
ALDH1A1 block – qHTS Assay for Inhibitors of Aldehyde Dehydrogenase 1 (ALDH1A1). Aldehyde dehydrogenase 1A1 (Homo sapiens), P00352. Purified ALDH1A1, NADH fluorescence, propionaldehyde substrate. Potency, µM (doses to about 75.3 µM), hits mostly inhibitors. 220,000 compounds, 7.3% hits; active = well fitted inhibition curve with a large enough effect, not every such curve was filed as active; inconclusive = small, poorly fitted or top-dose-only effect, or another doubt; inactive = no such curve, though single readings can be large or run the other way
Sfp PPTase inh – qHTS Assay for Inhibitors of Bacillus subtilis Sfp phosphopantetheinyl transferase (PPTase). Biochemical Sfp PPTase activity, qHTS. 4'-phosphopantetheinyl transferase ffp (Bacillus subtilis), Q9F4F7. Potency, µM, usual class: inhibitors. 310,000 compounds, 3.5% hits;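 also: the enzyme is Sfp with the accession as filed and its product quenches rhodamine fluorescence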
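Compounds were incubated with enzyme (final 15 nM) for 15 min at room temperature before substrate addition started the reaction. Fluorescence at 525 nm excitation, 598 nm emission was recorded immediately and after 30 minutes.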
Hits are given with their value; n = inactive; u = inconclusive; x = no result given; [ ] = remark or other dose. The list is not random: actives were taken first. Their share in the collection is about 13%. Unless noted, calls follow the shape of the dose curve; as a rule, active = well fitted curve in the direction sought with a large enough effect; inconclusive = small, poorly fitted or top-dose-only effect, or another doubt; inactive = no such curve, though single readings can be large; an effect the other way counts as inactive or inconclusive.

SMILES | G9a block | LMNA splice mod | KDM4E inh | miR-21 act | ALDH1A1 block | Sfp PPTase inh
COc1ccc(N2CC(NC(=O)CCCc3ccccc3)CC2=O)cc1 (stereo not drawn) | n | n | x | n | x | x
CN(C(=O)CSc1nc2ccc(Br)cc2c(=O)n1Cc1ccco1)C1CCS(=O)(=O)C1 (stereo not drawn) | x | u | n | n | 13µM | n
CCNC(=S)NNC(=O)c1csc2c1CCC(C)C2 (stereo not drawn) | x | n | n | n | n | n
Cc1ccc2[nH]c(=O)c(C(c3nnnn3Cc3ccccc3)N3CCc4ccccc43)cc2c1 (stereo not drawn) | 28.2µM | n | u | n | u | 20µM
O=C1NC[C@H](CC2CCCCC2)N(CCc2cccc(F)c2)C1=O | n[2.33 µM] | x | x | x | x | x
COc1cc(C2C(=O)N(C3CCCCCC3)CC(=O)N2CCC2=CCCCC2)ccc1OC(C)C (stereo not drawn) | n | u | x | n | x | x
COc1ccc(C2c3c(oc4ccc(C)cc4c3=O)C(=O)N2CCCN2CCOCC2)cc1OC (stereo not drawn) | n | n | x | n | x | x
Cc1ccc(NC(=O)C2CCCN(S(=O)(=O)c3cccs3)C2)c(C)c1 (stereo not drawn) | n | n | x | n | x | x
O=C(NC1CCCCC1)c1cc(S(=O)(=O)N2CCCC2)ccc1Cl | n | x | x | n | x | n
CC(=O)N1[C@H](C)C=C[C@]1(Cc1ccccc1)C(=O)NCc1ccc(C)o1 | x | x | n | x | u | 22µM
C=CCN1C(=O)C2(c3ccccc31)C1CCCC=C1C(C#N)=C(N)C2(C#N)C#N (stereo not drawn) | n | n | n | n | 10µM | n
CC(=O)c1c(O)cccc1O | x | x | x | x | x | 25.1µM
O=c1c2cc(Cl)ccc2[nH]c(=S)n1Cc1ccco1 | n[12.7 µM] | n | n | n | 11µM | n
COc1cc2cc(C(c3nnnn3Cc3ccc(F)cc3)N3CCCCCC3)c(=O)[nH]c2cc1OC (stereo not drawn) | u | n | u | n | u | n
CC(=O)c1cccc(NC(=O)c2ccc(-c3ccccc3[N+](=O)[O-])o2)c1 | u | u | n | n | u | n
CCC1CCCCN1C(=O)CSc1nnc(-c2ccc(Cl)cc2)o1 (stereo not drawn) | n | n | n | n | n | n
C=CCN1C(=O)S/C(=C\c2ccc3c(c2)n(C)c(=O)n3C)C1=O | n | n | n | n | 0.28µM | n
COc1ccccc1CNc1ncnc2ccc(-c3cccc(C#N)c3)cc12 | n[0.501 µM] | u | x | x | u | n
Cc1ccc(CNC(=O)CS(=O)Cc2nc(-c3cccs3)oc2C)cc1 (stereo not drawn) | 50.1µM | n | n | n | u | n
O=C(COC(=O)C12CC3CC(CC(O)(C3)C1)C2)NCCc1ccc(Cl)cc1 | n | x | n | n | n | n
COc1ccc(OC)c(C(=O)N2CCC(n3nccc3NC(=O)CC(C)C)CC2)c1 | n[0.501 µM] | x | x | n | x | n
CCOC(=O)c1c(C2COc3ccccc3O2)csc1N (stereo not drawn) | 50µM | n | n | n | u | n
COc1ccc(N2CCN(S(=O)(=O)c3ccc(OC)c(C(=O)N4CCCCC4)c3)CC2)cc1 | 45µM | x | x | n | x | n
Cc1ccc(N=Nc2ccc(O)c3ncccc23)cc1C | u | x | n | n | n | n
CC[C@H](C)[C@H](NC(=O)CNC(=O)[C@@H](NC(=O)[C@@H](NC(=O)[C@H](Cc1ccc(O)cc1)NC(=O)[C@H](CC(C)C)NC(=O)[C@H](C)NC(=O)[C@H](CCC(N)=O)NC(=O)CNC(=O)[C@@H]1CCCN1C(=O)CNC(=O)[C@H](Cc1ccccc1)NC(=O)[C@H](Cc1cnc[nH]1)NC(=O)[C@@H](NC(=O)CNC(=O)[C@H](CCCNC(=N)N)NC(=O)[C@H](CCCNC(=N)N)NC(=O)[C@@H](NC(=O)[C@H](CC(N)=O)NC(=O)[C@@H](N)CS)[C@@H](C)O)[C@@H](C)CC)[C@@H](C)O)[C@@H](C)O)C(=O)O | x | x | x | x | x | n
O=C(C1=C(O)C(=O)N(CCN2CCOCC2)C1c1cccc(F)c1)c1cc2ccccc2o1 (stereo not drawn) | n[0.0925 µM] | x | x | n | x | n
CCOC(=O)c1nc(Nc2ccc(C(=O)OCC(C)C)cc2)c2ccccc2n1 | n | x | x | n | x | x
O=C(O)c1cc(-c2cccnc2)nn1-c1ccccn1 | 28µM | n | n | n | n | n
O=C(O)CN1C(=O)/C(=C\c2ccccc2OCc2ccc(F)cc2)SC1=S | 50µM | x | x | n | x | n
CCC(C)NC(=O)c1ccccc1-c1nc2ccccc2[nH]1 (stereo not drawn) | n | x | u | n | n | n
